Hit rate of the full screen: of about 69,000 compounds, about 950 (1.4%) showed an effect of 50% or more. What follows is part of a selection rich in strong results, with near analogues and random picks from the rest.
Test system: Mycobacterium tuberculosis
Experiment: Cornell M. t heat shock assay; note: in the data most compounds retested in dose-response had high values
Type: functional, organism-based
Design: dose or concentration left out as unconfirmed

SMILES	Percent Effect
Cc1cccc(COc2ccc(C(C)N)cc2)c1.Cl (centres undefined)	2.748%
Cc1ccc(CN(CCCn2ccnc2)Cc2c[nH]nc2C(C)(C)C)s1.O=C(O)CC(O)(CC(=O)O)C(=O)O	9.157%
CCN1CCOCC2(CCCN(C(=O)c3conc3C)C2)C1.O=C(O)C(F)(F)F (centres undefined)	-3.777%
CO[C@H]1COCCN(Cc2c[nH]c3ccccc23)C1	82.59%
COc1ncc(CN2CCCC(c3[nH]ncc3S(C)(=O)=O)C2)cn1 (centres undefined)	-20.65%
Cc1ccc(C(=O)N2[C@@H]3CC[C@H]2CN(C)C(=O)C3)c(=O)[nH]1	-6.73%
Cc1ccc(OCc2occc2C(=O)N2C[C@@H]3[C@@H](CN(C)C)[C@@H]3C2)cc1	-7.572%
Cc1noc(CS(=O)(=O)CC(=O)NC(C)c2ccccc2)n1 (centres undefined)	70.08%
Cc1cnccc1-c1cnn(CCNC(=O)c2cccnc2)c1C1CC1.Cl	-20.8%
COCc1ccc(C(=O)N2CCC(c3cc4ncc(C)nc4[nH]3)C2)cc1 (centres undefined)	6.722%
CN1CCC(CNC(=O)c2ccc(O)nc2)c2ccccc21 (centres undefined)	10.05%
COCC(=O)NC[C@H]1CC[C@H](c2nnc(-c3ccncc3)o2)CC1	-43.76%
CC(=O)N1N=C(c2ccccc2)OC1C(=O)NCC(=O)OC(C)(C)C (centres undefined)	21.44%
CCc1cc(NCCNC(=O)c2cccnc2)n2nc(C)c(C)c2n1	-20.84%
CCn1ccc(NC(=O)CN2C(=O)C(C)(C)c3ccccc32)n1	-16.77%
COc1c(C)cnc(CN2CCCC2c2noc(C3CC3)n2)c1C (centres undefined)	-0.8434%
Cc1cccc2c1OCCCC2NCc1nccn1Cc1ccccc1 (centres undefined)	104.4%
CC(=O)OC1CN(c2nc3c(C)cccc3s2)C1	-13.72%
O=C(O)C(F)(F)F.O=C1COC2(CCN(c3ncccn3)CC2)CN1	-4.23%
CC[C@H]1CN2CC[C@H]1C[C@@H]2CNC(=O)Nc1ccccc1	-5.923%
CC(CS(C)(=O)=O)NCc1cc(Cl)ccc1F (centres undefined)	-12.53%
COc1cccc([C@H]2CN(C(C)=O)[C@@H]3CCN(Cc4ccsc4)C[C@H]23)c1.Cl	-8.302%
O=C(NCCCN1CCCC1=O)c1ccc(-n2ccc3ccccc32)s1	22.37%

SMILES	Percent Effect
Cc1ccc(C(=O)N2CCN3C[C@H](Oc4cccnc4)C[C@H]3C2)cn1.O=C(O)C(F)(F)F.O=C(O)C(F)(F)F.O=C(O)C(F)(F)F	-27.6%
Cc1cnn(CC2CN(Cc3nc(N)c4ccccc4n3)CCO2)c1 (centres undefined)	8.088%
Cc1cc(-c2cnn(CCNC(=O)c3cc[nH]n3)c2C2CC2)on1	53.69%
c1cc(-c2nc3c(c(NCCc4c[nH]cn4)n2)CCNCC3)ccn1	-32.96%
CO[C@@H]1CCN(Cc2c(C)noc2C)[C@@H]2CN(Cc3cccnc3)C[C@@H]21.O=C(O)C(F)(F)F.O=C(O)C(F)(F)F.O=C(O)C(F)(F)F	14.07%
CN(C)C(c1ccccn1)[C@H]1CC[C@H](CNC(=O)CC2CCCC2)CC1 (some centres undefined)	-9.462%
Cc1n[nH]cc1CNC(C(=O)N1CCCCC1)c1ccccc1 (centres undefined)	-8.652%
O=C(NC[C@]12COC[C@H]1CN(Cc1nccs1)C2)c1cscn1.O=C(O)C(F)(F)F	1.78%
Cc1ccc2[nH]c(CN(C)Cc3n[nH]c4c3CCC4)nc2c1	98.03%
Cl.Nc1cnn(CC(=O)N2CCCCC2)c1	-8.542%
Cc1csc(NC(=O)CN(C)CCOc2cccc(F)c2)n1	95.41%
CCCNC(=O)c1cc2c(s1)CCN2C(=O)CN(C)C.O=C(O)C(F)(F)F	1.454%
O=C(O)Cn1ccc(=O)c2cc(F)ccc21	12.91%
CN(C)c1ncnc2c1CCN(CC1CCOC1)CC2.O=C(O)C(F)(F)F (centres undefined)	-1.073%
COc1ccc(-c2n[nH]cc2CNC2CCN(C3CC3)CC2)cc1.Cl	-33.63%
Cl.Cn1nc(C2CCCN(Cc3cccs3)C2)c2nccnc21 (centres undefined)	1.565%
CN(CCC(O)c1ccccc1)Cc1nc(-c2ccccc2)no1 (centres undefined)	28.98%
O=C(CC1CCCC1)N1CCC(c2cc3ncccc3c(O)n2)CC1	63.36%
Fc1cccc(Cl)c1CNCc1ccccn1	50.99%
O=C(Nc1cnccn1)[C@@H]1C[C@H]2OCC[C@H]2N(Cc2ccsc2)C1.O=C(O)C(F)(F)F	-23.53%
Cc1nnc(NCc2ccccc2Cl)c(C#N)c1C	29.74%
O=C(O)C(F)(F)F.O=C1CC(c2ccccc2)C2(CCN(Cc3nccs3)CC2)N1 (centres undefined)	-1.259%
O=C(Nc1ccccn1)C1(n2cnnn2)CCCCC1	4.562%

SMILES	Percent Effect
Cc1ccc(-c2nc(CN3CC(n4nc(C)cc4C)C3)no2)cc1	24.47%
CC1N(C)C(=O)COC12CCN(Cc1nccs1)CC2.O=C(O)C(F)(F)F (centres undefined)	2.077%
COc1cccc(C(O)CNC(=O)CC2CCCCC2)c1 (centres undefined)	9.16%
CCOCc1cnc2n1CCN(C(=O)C1=CCCC1)C2C (centres undefined)	-7.076%
Cc1noc(C)c1CNc1c(N2CCCC2)cccc1N1CCCC1	65.01%
Cn1ncc2c(NCCn3cccc3)nc(C3CCCC3)nc21	-24.81%
COCCn1cc2c(n1)C(CNCc1nccs1)OCC2.O=C(O)C(F)(F)F.O=C(O)C(F)(F)F (centres undefined)	-27.8%
CS(=O)(=O)c1nccn1Cc1ccc(C(N)=O)cc1	2.892%
c1ccc(-c2nnc(CN3C[C@@H]4CC[C@H](C3)N(CC3CCC3)C4)o2)cc1	64.4%
Cc1nnc2n1CCN(Cc1ncc(-c3ccc(Cl)cc3)o1)C2	-15.98%
Cl.Cl.Cn1cc(C(=O)NCc2cncc3c2CCNC3)cn1	-18.1%
CCc1nnc2n1CCN(Cc1csc(-c3ccc(C)o3)n1)C2	49.84%
CC(C)N(C)CC(=O)Nc1nccn1Cc1ccccc1Cl	70.24%
CCCc1cc(=O)n(CC(=O)NC(C)C)c(-n2nc(C)cc2C)n1	96.11%
COc1cc(C)sc1C(=O)NCCNc1ccccc1	57.16%
Cc1cccc(CN2CC[C@H]3[C@@H]2CC(=O)N3CC2CC2)n1.O=C(O)C(F)(F)F	-9.975%
O=S(=O)(Cc1ccccc1)NCCNc1ccc(-n2cccc2)nn1	-9.655%
CN(C)C(=O)C1OC2(CCNCC2)c2ccccc21.O=C(O)C(F)(F)F (centres undefined)	-39.36%
CCC(CN1CCN(C)CC1)NC(=O)C1(c2cccc(F)c2)CC1.O=C(O)CC(O)(CC(=O)O)C(=O)O (centres undefined)	1.881%
O=C(O)C(F)(F)F.c1cc(COC[C@H]2CCC[C@]23CNCCO3)ccn1	31.7%
Cc1noc(C)c1C(=O)NCc1ccnc(OCC(F)(F)F)c1	0.8028%
CS(=O)(=O)NC[C@H]1OC[C@H]2CN(Cc3ccsc3)CC[C@H]21.O=C(O)C(F)(F)F	-31.27%
CC(C)Cn1ccnc1CNC(=O)NC(C)c1nccs1 (centres undefined)	55.14%

SMILES	Percent Effect
COCCn1ccc2ccc(C(=O)O)cc21	-0.8971%
CC(C)(CNC(=O)C(C)(C)c1ccccc1F)C(N)=O	-4.561%
CN1CCCN(C(=O)c2cnsn2)c2cc(F)ccc21	-35.83%
CCCn1[nH]cc/c1=N\C(=O)CN1CCc2c(nc(C3CC3)n2C)C1	7.757%
CCOc1cc(CN(C)CC(=O)O)ccc1OC(F)F.Cl	-22.89%
COc1ccc(CNC(=O)CN2CCc3ccccc32)cc1	-48.79%
Cc1cnc(NS(=O)(=O)c2ccccc2)s1	4.612%
COCC(=O)NC[C@H]1CC[C@H](c2ccnc3ncnn32)CC1	20.19%
O=C(c1ncccn1)N1C[C@@H]2COC[C@]2(COc2cccnc2)C1	26.01%
C[C@@H]1CN(Cc2cc(C3CCCCC3)no2)CC[C@@]1(O)C1CC1	-30.44%
O=C(NC1CCC1)[C@H]1C[C@@H]2CN(CC3CC3)C[C@H]1O2.O=C(O)C(F)(F)F	18.28%
O=C(N1CCCC1)N1CCc2onc(COc3cccnc3)c2C1.O=C(O)C(F)(F)F	-4.712%
Cn1ccnc1CN1CCC2(CC1)COCCN(S(C)(=O)=O)C2.O=C(O)C(F)(F)F	17.11%
O=C(O)C(F)(F)F.O=C(O)C(F)(F)F.O=C(O)C(F)(F)F.c1cncc(CN2CC[C@@H]3O[C@H](COCCN4CCCC4)CC[C@@H]32)c1	-18.74%
COc1ccc(-c2cc3nn(CC(N)=O)c(=O)n3c(C)n2)cc1	28.25%
CC(=O)N1C[C@@H]2CC[C@H](C1)N(S(=O)(=O)c1ccccc1Cl)C2	-21.33%
CC1CCCCN1c1nc2c(c(=O)[nH]1)CCN(Cc1ccccn1)C2 (centres undefined)	-29.02%
COCCn1cncc1CN1CCCC(C)(c2ccccc2)C1 (centres undefined)	52.06%
CN1CCC(N2Cc3nc(N)ncc3C2=O)CC1	-6.315%
CC(=O)N1CCC(c2nccnc2Nc2ncc(C)s2)CC1	55.53%
